Each structure is given as a SMILES string. Results filed as inconclusive are left out. The source made the active and inactive calls. The call rests on the fitted dose curve; in most records, active means well fitted curve in the direction sought with a large enough effect; inconclusive means small, poorly fitted or top-dose-only effect, or another doubt; inactive means no such curve, though single readings can be large; an effect the other way counts as inactive or inconclusive.

The nature of test [1]: Quantitative High-Throughput drug screen in 47 multiple myeloma cell lines against the NCATS MIPE library collection: KHM11_PLB cell viability assay (AID 1918962). Further: nearly all actives have a fitted effect of over 35% in size. Further: potency means the concentration at half of the fitted maximal effect. The procedure, abridged: (§1)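 Myeloma cell lines, 500 cells per well, exposed to MIPE 4.0 library compounds for 48 h at 37C, 5% CO2. Viability from ATP by CellTiter-Glo luminescence; normalised to DMSO (100%) and media-only (0%) wells.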

A short description of test [2]: Quantitative High-Throughput drug screen in 47 multiple myeloma cell lines against the NCATS MIPE library collection: JIM3_ECACC cell viability assay (AID 1918963; further: nearly all actives have a fitted effect of over 35% in size; further: potency means the concentration at half of the fitted maximal effect). The procedure, abridged: as §1
A short description of test [3]: Quantitative High-Throughput drug screen in 47 multiple myeloma cell lines against the NCATS MIPE library collection: JIM1_ECACC cell viability assay (AID 1918964; further: potency means the concentration at half of the fitted maximal effect). The procedure, abridged:
(§2)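 CellTiter-Glo ATP luminescence gave viability after 48 h compound treatment at 37C of 500 multiple myeloma cells per well. Normalisation used DMSO-only wells as 100% and media-only wells as 0% viability; primary qHTS of approved and investigational drugs.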

Test [4] in a line: Quantitative High-Throughput drug screen in 47 multiple myeloma cell lines against the NCATS MIPE library collection: JJN3_DSMZ cell viability assay (AID 1918966; further: nearly all actives have a fitted effect of over 50% in size; further: potency means the concentration at half of the fitted maximal effect). The method, boiled down: as §2
Test [5] is described as follows: Quantitative High-Throughput drug screen in 47 multiple myeloma cell lines against the NCATS MIPE library collection: H1112_PLB cell viability assay (AID 1918967; further: nearly all actives have a fitted effect of over 30% in size; further: potency means the concentration at half of the fitted maximal effect). The procedure, abridged: as §2
Test [6] can be described thus: Quantitative High-Throughput drug screen in 47 multiple myeloma cell lines against the NCATS MIPE library collection: Karpas25_ECACC cell viability assay (AID 1918968; further: nearly all actives have a fitted effect of over 35% in size; further: potency means the concentration at half of the fitted maximal effect). The procedure, abridged: as §2
Test [7] in a line: Quantitative High-Throughput drug screen in 47 multiple myeloma cell lines against the NCATS MIPE library collection: KMS27_JCRB cell viability assay (AID 1918970). Further: nearly all actives have a fitted effect of over 30% in size. Further: potency means the concentration at half of the fitted maximal effect. Conditions: KMS27 myeloma cells, CellTiter-Glo ATP viability, 48 h; viability (% of DMSO): at 45.8 µM (top of the series). The method, boiled down:
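CellTiter-Glo luminescence after 48 h drug exposure at 37 °C; 500 cells/well, 1536-well format, pin-tool compound addition; DMSO = 100%, media-only = 0% viability.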
A general note: Cellular ATP, detected with luciferase, serves as a proxy for viable cell number.

A short description of test [8]: Quantitative High-Throughput drug screen in 47 multiple myeloma cell lines against the NCATS MIPE library collection: KMS12BM_JCRB cell viability assay (AID 1918971). Further: nearly all actives have a fitted effect of over 35% in size. Further: potency means the concentration at half of the fitted maximal effect. The method, boiled down: (§3)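 Myeloma cells (500 per well) were exposed to MIPE 4.0 compounds by pin transfer and incubated 48 hours at 37C, 5% CO2. Viability was read as ATP by CellTiter-Glo luminescence, normalised to DMSO (100%) and media-only (0%) wells.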

Test [9] can be described thus: Quantitative High-Throughput drug screen in 47 multiple myeloma cell lines against the NCATS MIPE library collection: KMS12PE_JCRB cell viability assay (AID 1918972). Further: nearly all actives have a fitted effect of over 30% in size. Further: potency means the concentration at half of the fitted maximal effect. The method, boiled down:
as §1

Test [10] is described as follows: Quantitative High-Throughput drug screen in 47 multiple myeloma cell lines against the NCATS MIPE library collection: MOLP8_DSMZ cell viability assay (AID 1918977). Further: nearly all actives have a fitted effect of over 45% in size. Further: potency means the concentration at half of the fitted maximal effect. The method, boiled down:
(§4)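 500 cells/well per myeloma line exposed to pinned MIPE 4.0 compounds for 48 h at 37 °C, 5% CO2. Viability read as ATP by CellTiter-Glo luminescence, normalised to DMSO-only (100%) and media-only (0%) wells.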

Test [11] is described as follows: Quantitative High-Throughput drug screen in 47 multiple myeloma cell lines against the NCATS MIPE library collection: NCIH929_DSMZ cell viability assay (AID 1918978). Further: nearly all actives have a fitted effect of over 35% in size. Further: potency means the concentration at half of the fitted maximal effect. The method, boiled down:
as §4

Test [12] can be described thus: Quantitative High-Throughput drug screen in 47 multiple myeloma cell lines against the NCATS MIPE library collection: OCIMY1_PLB cell viability assay (AID 1918979). Further: nearly all actives have a fitted effect of over 35% in size. Further: potency means the concentration at half of the fitted maximal effect. The procedure, abridged: as §4
The nature of test [13]: Quantitative High-Throughput drug screen in 47 multiple myeloma cell lines against the NCATS MIPE library collection: MM1S_ATCC cell viability assay (AID 1918980). Further: nearly all actives have a fitted effect of over 45% in size. Further: potency means the concentration at half of the fitted maximal effect. The procedure, abridged:
as §4

A short description of test [14]: Quantitative High-Throughput drug screen in 47 multiple myeloma cell lines against the NCATS MIPE library collection: MM1R_ATCC cell viability assay (AID 1918981). Further: nearly all actives have a fitted effect of over 35% in size. Further: potency means the concentration at half of the fitted maximal effect. The procedure, abridged:
as §4

Test [15] is described as follows: Quantitative High-Throughput drug screen in 47 multiple myeloma cell lines against the NCATS MIPE library collection: INA6_PLB cell viability assay (AID 1918965; further: potency means the concentration at half of the fitted maximal effect; nearly all actives have a fitted effect of over 55% in size). The procedure, abridged:
as §1

Test [16] can be described thus: Quantitative High-Throughput drug screen in 47 multiple myeloma cell lines against the NCATS MIPE library collection: KMS20_JCRB cell viability assay (AID 1918973). Further: nearly all actives have a fitted effect of over 45% in size. Further: potency means the concentration at half of the fitted maximal effect. The procedure, abridged:
as §2

Test [17] is described as follows: Quantitative High-Throughput drug screen in 47 multiple myeloma cell lines against the NCATS MIPE library collection: KMS26_JCRB cell viability assay (AID 1918975). Further: nearly all actives have a fitted effect of over 45% in size. Further: potency means the concentration at half of the fitted maximal effect. The procedure, abridged: as §3
Test [18] can be described thus: Quantitative High-Throughput drug screen in 47 multiple myeloma cell lines against the NCATS MIPE library collection: MMM1_PLB cell viability assay (AID 1918976). The procedure, abridged: as §4
Test [19] is described as follows: Quantitative High-Throughput drug screen in 47 multiple myeloma cell lines against the NCATS MIPE library collection: Karpas417_ECACC cell viability assay (AID 1918961). Conditions: Karpas417 myeloma viability, CellTiter-Glo ATP luminescence, 48 h; viability (% of DMSO): at 45.8 µM (top of the series). The procedure, abridged: as §1

For the compound `C[C@@H]1CC[C@@]2(OC1)OC1CC3C4CC=C5CC(O)CCC5(C)C4CCC3(C)C1[C@@H]2C` (stereo not given in full), the Potency entry in test [1], in [2], in test [3], in test [4], in test [5] and in test [6] was “inactive” each time. For the same compound, the Potency result in [7], in test [8], in [9], in test [10], in test [11] and in test [12] was “inactive” in each case. Further, the Potency entry in [13] and in [14] was “inactive” in each case.

In the case of `FC(F)(F)c1ccc(Nc2nc3ccc(Oc4ccnc(-c5ncc(C(F)(F)F)[nH]5)c4)cc3[nH]2)cc1`, the Potency in test [1] is 20.9 µM (active); in [2], 23.5 µM (active); in [3] it was 11.8 µM (active); in test [15] it was 18.7 µM (active); in test [4] it was 20.9 µM (active); in [6], 20.9 µM (active). Moreover, the Potency in [7] was 23.5 µM (active); in [8], 18.7 µM (active); in test [9] it was 14.8 µM (active); in test [13] it was 20.9 µM (active).

On to `OCc1ccccc1O[C@@H]1O[C@H](CO)[C@H](O)[C@H](O)[C@H]1O`, for which the Potency entry in [1], in test [2], in [3], in test [6], in [7] and in test [9] was “inactive” throughout. In addition, the Potency entry in test [16], in test [17], in [12] and in test [14] was “inactive” in each case. Further, the values for the Potency in test [15], in [11] and in [13] were 13.2 µM (active), 11.8 µM (active) and 20.9 µM (active), respectively.

As for `O=C(O)C[C@H](O)C[C@H](O)C=Cc1c(C2CC2)nc2ccccc2c1-c1ccc(F)cc1`, the Potency in test [1] was 7.43 µM (active); in test [2], 14.8 µM (active); in [3], 0.935 µM (active); in test [15] it was 4.18 µM (active); in [5] it was 13.2 µM (active); in [6] it was 4.69 µM (active). Besides, the Potency in [7] was 3.32 µM (active); in [9] it was 3.72 µM (active); in test [17] it was 18.7 µM (active); in test [18], 14.8 µM (active); in test [10], 4.69 µM (active); in test [11], 3.72 µM (active). The Potency in test [13] is 5.26 µM (active); in test [14], 5.9 µM (active).

As to `C[C@H]1[C@@H](OC(=O)CCC(=O)O)O[C@@H]2O[C@@]3(C)CC[C@@H]4[C@H](C)CC[C@@H]1[C@@]24OO3`, the Potency in test [1] was 3.32 µM (active); in test [2], 6.62 µM (active); in [3], 0.935 µM (active); in test [15], 2.64 µM (active); in test [4], 1.48 µM (active); in test [5], 16.6 µM (active). Further, the Potency in test [6] is 2.35 µM (active); in [8], 5.26 µM (active); in test [9], 1.05 µM (active); in test [17] it was 14.8 µM (active); in test [18], 5.9 µM (active); in [11], 2.64 µM (active). Further, the Potency in [12] and in test [14] was 14.8 µM (active) each time.

As to `C[C@]12CC[C@@H]3c4ccc(O)cc4CC[C@H]3[C@H]1CC[C@H]2O`, the Potency in test [1] was 4.69 µM (active); in test [2], 14.8 µM (active); in test [3], 5.9 µM (active); in [15], 8.33 µM (active); in [4], 23.5 µM (active); in test [5], 8.33 µM (active). The Potency in test [6] was 10.5 µM (active); in test [8] it was 33.2 µM (active); in [16], 18.7 µM (active); in test [17] it was 5.9 µM (active); in test [18] it was 16.6 µM (active); in test [13], 8.33 µM (active). Moreover, in test [14], the Potency was 14.8 µM (active).

For `CN(C)CCN1C(=O)c2cccc3cc(N)cc(c23)C1=O`, the Potency in test [1] was 7.43 µM (active); in [2], 14.8 µM (active); in test [3], 18.7 µM (active); in test [15] it was 3.32 µM (active); in [4], 20.9 µM (active); in [6], 18.7 µM (active). Moreover, the Potency in [8] is 5.26 µM (active); in test [9], 18.7 µM (active); in test [17] it was 20.9 µM (active); in [18] it was 11.8 µM (active); in test [10], 23.5 µM (active); in test [11] it was 8.33 µM (active). The Potency was 23.5 µM (active) in test [12] and 9.35 µM (active) in test [14].

In the case of `CCn1c(=O)c2c(nc(C=Cc3ccc(OC)c(OC)c3)n2C)n(CC)c1=O`, the Potency entry in test [19], in [4], in [5], in [6], in [8] and in test [17] was “inactive” in each case. The Potency result in test [10], in test [11] and in test [14] was “inactive” in each case. The figures for the Potency in test [7] and in test [9] were 11.8 µM (active) and 20.9 µM (active), respectively.

As for `Cc1cnn(C)c1C(=O)Nc1cc(Nc2ccc3c(C=Cc4ccccn4)n[nH]c3c2)ccc1F`, the Potency in test [1] was 18.7 µM (active); in test [2] it was 5.26 µM (active); in [3] it was 10.5 µM (active); in test [15] it was 4.18 µM (active); in test [4] it was 23.5 µM (active); in test [6], 4.69 µM (active). Further, the Potency in [7] is 2.64 µM (active); in test [9], 2.96 µM (active); in test [17], 33.2 µM (active); in test [18], 13.2 µM (active); in [11], 14.8 µM (active); in test [13] it was 20.9 µM (active). In test [14], the Potency is 26.4 µM (active).

`CCCCCCCCCCCC(CC1OC(=O)C1CCCCCC)OC(=O)C(CC(C)C)NC=O` (stereo not given): the Potency result in test [1], in test [2], in [3], in [5], in [6] and in [11] was “inactive” each time. In addition, the Potency result in test [12] and in test [13] was “inactive” in each case. Moreover, the Potency in test [15] is 0.332 µM (active); in [4], 23.5 µM (active); in test [8], 20.9 µM (active); in [16], 0.0042 µM (active); in test [18] it was 20.9 µM (active).

On to `c1ccc(CNc2nc(NCc3ccccc3)c3ccccc3n2)cc1`, for which the Potency in [1] was 8.33 µM (active); in test [2] it was 16.6 µM (active); in test [3] it was 8.33 µM (active); in [15], 7.43 µM (active); in test [4], 23.5 µM (active); in test [6], 5.9 µM (active). The Potency was 5.9 µM (active) in [7]; 29.6 µM (active) in [8]; 5.9 µM (active) in [9]; 8.33 µM (active) in test [16]; 26.4 µM (active) in test [17]; 16.6 µM (active) in test [18]. The Potency in [10] is 18.7 µM (active); in test [11], 8.33 µM (active); in test [13], 8.33 µM (active); in [14], 26.4 µM (active).

For the origin of these results see PubChem BioAssay (NCATS).
